Test results published in the supplement of paper PMC12339681.
Structures can show the parent of a compound that is named as a salt.

Tested on: PBMC-derived induced microglia-like cells (piMGLC)
Assay: synaptosome phagocytic index relative to DMSO control (fraction of DMSO); higher = more phagocytosis
Settings: concentration: 10 uM (2 uM for compounds listed in Table S2); pretreatment time: 24 h; assay time: 3 h
Protocol: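 PBMC-derived induced microglia-like cells (piMGLCs) in 96-well plates were pretreated for 24 h with CNS-penetrant library compounds (MedChemExpress HY-L028), mostly at 10 uM; Table S2 lists 9 compounds at 2 uM. pHrodo-Red-labelled human iPSC-neuron synaptosomes (3 ug/well) were then added for 3 h, and cells were fixed and imaged by confocal microscopy. Phagocytic index (synaptosome area / cell count, CellProfiler) is a mean over 3 replicate wells on different plates, normalized to the DMSO control. Compounds leaving <10% of DMSO cell count were marked toxic and given no value.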

Row | SMILES | synaptosome phagocytic index
1 | CN1CCN(C2=Nc3cc(Cl)ccc3Nc3ccccc32)CC1 [Clozapine] | 0.697
2 | COc1cc2ncnc(Nc3cccc(Cl)c3F)c2cc1OC(=O)N1CCN(C)C[C@H]1C [Zorifertinib] | 0.285
3 | COCCOC(=O)C1=C(C)NC(C)=C(C(=O)OC(C)C)C1c1cccc([N+](=O)[O-])c1 (stereo not given) [Nimodipine] | 0.85
4 | Cc1nc2n(c(=O)c1CCN1CCC(c3noc4cc(F)ccc34)CC1)CCCC2O (stereo not given) [Paliperidone] | 0.852
5 | Cc1nc2n(c(=O)c1CCN1CCC(c3noc4cc(F)ccc34)CC1)CCCC2 [Risperidone] | 0.887
6 | NC1=N[C@@]2(c3cc(NC(=O)c4ccc(F)cn4)ccc3F)COC[C@H]2CS1 | 1.35
7 | C[C@@H]1O[C@@H]1P(=O)(O)O [Fosfomycin_(calcium)] | 0.946
8 | Nc1nc2c(ncn2COC(CO)CO)c(=O)[nH]1 [Ganciclovir] | 0.98
9 | COc1ncc(F)cc1CNc1ccc(Cc2c[nH]c3ncc(C)cc23)c(F)n1 [PLX5622_(hemifumarate)] | 0.966
10 | Cc1ccc(C(=O)c2cc(O)c(O)c([N+](=O)[O-])c2)cc1 [Tolcapone] | 0.526
11 | O=C(c1ccc(F)cc1)N1CCC[C@H](c2nc(-c3ccc(F)cc3)no2)C1 | 0.938
12 | CC1(C)S[C@@H]2[C@H](NC(=O)[C@H](NC(=O)N3CCN(S(C)(=O)=O)C3=O)c3ccccc3)C(=O)N2[C@H]1C(=O)O [Mezlocillin_(sodium)] | 0.977
13 | O=C(CCCCCCC(=O)Nc1ccccc1)NO [Vorinostat] | 0.0904
14 | CC(=O)OCC[N+](C)(C)C [Acetylcholine_(chloride)] | 0.587
15 | CCC(C)n1ncn(-c2ccc(N3CCN(c4ccc(OCC5COC(Cn6cncn6)(c6ccc(Cl)cc6Cl)O5)cc4)CC3)cc2)c1=O (stereo not given) [Itraconazole] | 0.377
16 | Nc1nc(NC2CC2)c2ncn([C@H]3C=C[C@@H](CO)C3)c2n1 [Abacavir] | 1.15
17 | Clc1cccc(Cl)c1NC1=NCCN1 [Clonidine_(hydrochloride)] | 0.898
18 | C[C@@H]1CN(c2cccnc2F)C(=O)c2cc(COc3ccc(Cl)cn3)nn21 | 1.13
19 | CC(C)c1ccc(NC(=O)c2c(-c3cc(F)ccc3F)ccnc2N2CC[C@H](F)C2)cn1 [Nav1.1_activator_1] | 0.451
20 | Cc1cc([C@@]23c4ccccc4C(=O)N2CCN3C(=O)c2ccc(F)c(F)c2)ccc1Cl | 0.335

Row | SMILES | synaptosome phagocytic index
21 | C.CN(C)C(=O)c1cc2cnc(Nc3ccc(N4CCNCC4)cn3)nc2n1C1CCCC1 [Ribociclib_succinate_hydrate] | 0.195
22 | CC(C)OC(=O)NC1CCN(Cc2cc(Cl)c3cccnc3c2O)CC1 | 0.609
23 | CC(=O)[C@H]1CC[C@H]2[C@@H]3CCC4=CC(=O)CC[C@]4(C)[C@H]3CC[C@]12C [Progesterone] | 0.761
24 | N#Cc1cccc(-c2c[nH]c3ncnc(N4CCOCC4)c23)c1 | 0.623
25 | CC(=O)Nc1cccc(-n2c(=O)n(C3CC3)c(=O)c3c(Nc4ccc(I)cc4F)n(C)c(=O)c(C)c32)c1 [Trametinib] | 0.637
26 | Fc1ccc(-c2ccc3c(c2)[nH]c2ccncc23)cn1 | 0.711
27 | CCCCC1C(=O)N(c2ccccc2)N(c2ccccc2)C1=O [Phenylbutazone] | 0.797
28 | N[C@@H]1CONC1=O [D-Cycloserine] | 0.834
29 | COc1ccc(C[C@@H]2c3cc(OC)c(OC)cc3CC[N@+]2(C)CCC(=O)OCCCCCOC(=O)CC[N@@+]2(C)CCc3cc(OC)c(OC)cc3[C@H]2Cc2ccc(OC)c(OC)c2)cc1OC [Cisatracurium_(besylate)] | 0.726
30 | CN(C/C=C/C#CC(C)(C)C)Cc1cccc2ccccc12 [Terbinafine] | 0.502
31 | CC(C)[C@H]1C(=O)N[C@@H](CCCNC(=N)N)C(=O)NCC(=O)N[C@@H](CC(=O)O)C(=O)N[C@H](Cc2ccccc2)C(=O)N1C [Cilengitide] | 1.09
32 | CCCCN1C[C@H](O)[C@@H](O)[C@H](O)[C@H]1CO [Miglustat_(hydrochloride)] | 1.04
33 | CC(=O)NCCCS(=O)(=O)O [Acamprosate_(calcium)] | 0.864
34 | CCc1cccc2c3c([nH]c12)C(CC)(CC(=O)O)OCC3 (stereo not given) [Etodolac] | 1.01
35 | O=C(NC1CCCCC1)N(Cc1ccccc1)CC1CCNCC1 | 0.882
36 | O=C1N[C@@H](Cc2cnc[nH]2)C(=O)N2CCC[C@@H]12 [Cyclo(his-pro)_(TFA)] | 0.449
37 | COc1cc(C(C)=O)ccc1OCCCN1CCC(c2noc3cc(F)ccc23)CC1 [Iloperidone] | 0.853
38 | CCCN(CCc1cccs1)[C@H]1CCc2c(O)cccc2C1 [Rotigotine] | 0.995
39 | COc1ccc(Cl)cc1C(=O)NCCc1ccc(S(=O)(=O)NC(=O)NC2CCCCC2)cc1 [Glibenclamide] | 0.608
40 | Cc1ccc(NC(=O)c2ccc(CN3CCN(C)CC3)cc2)cc1Nc1nccc(-c2cccnc2)n1 [Imatinib_(Mesylate)] | 0.52
